The campaign covered roughly 53,000 sequences. About 3,700 (7%) were called active. The sample as a whole holds a higher share of actives than the screen did. Unmarked numbers belong to inactive results.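 Rule for the calls: active = gene knockdowns whose robust z-score for IL-1 alpha signal is at least 2 or at most -2, so actives lie on both sides; inactive = the rest.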
assay: Components of the Cytosolic LPS Sensing Pathway: Gene Identification via Genome-wide siRNA Screen; settings: RAW264.7 macrophages, IL-1a HTRF, actives lie on both sides, screened at 100 nM (by protocol), cells primed 5 h with Pam3CSK4 first;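 note: robust z of the log signal after scaling to non-targeting control siRNA wells of the plate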
In short: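 Using IL-1a HTRF as read-out, the screen measured release from RAW264.7 cells after 48h siRNA knockdown (100 nM), 5 h Pam3CSK4 priming and 24 h cytosolic LipidA. Values were expressed relative to negative-control wells as robust z-scores.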

Q: For GGACACAAAUGACAUCAACTT against Sirpa, which z-score is on record?
A: 2.13 (active)

Q: With GGAACACACAAUUUUAUCATT against 4933436I01Rik as the sequence, how does the z-score read?
A: -2.98 (active)

Q: For GGUCCAAUGGAUUUUGUUUTT against Pxdc1, which z-score is on record?
A: 2.06 (active)

Q: Which z-score does the source give for GUGUCUCUGUACUUAUUAUTT against Olfr483 here?
A: 0.69

Q: Which z-score does the source give for CCAGAGUCUUUGGUAAUGCTT against Krtap3-3 here?
A: 1.07

Q: Which z-score does the source give for CGAUUCCUUUGUAACGAAATT against Aldh5a1 here?
A: 1.04

Q: Which z-score does the source give for GGUGACCAGCAAGUCAUGCTT against Chrdl1 here?
A: -0.663

Q: With CCAUGAGGAUGAUUACCUATT against Cnga2 as the sequence, how does the z-score read?
A: -0.947

Q: For GCCAUGCUCACUGAACUUCTT against Nanp, which z-score is on record?
A: -2.3 (active)

Q: With GGCAGCAGAGAAGAAAGCCTT against Pld3 as the sequence, how does the z-score read?
A: -3.16 (active)

Q: Which z-score does the source give for GGCAUUGCUGACUACAAACTT against Tcn2 here?
A: 2.15 (active)

Q: With GGAAGAGGAAUAUUACCAGTT against Marveld3 as the sequence, how does the z-score read?
A: -2.16 (active)

Q: With GCCAUAGGCUCAUCUUUACTT against Ankib1 as the sequence, how does the z-score read?
A: -1.61

Q: Which z-score does the source give for CCACUAAUCUUCUUCUACATT against Olfr1311 here?
A: -2.08 (active)

Q: For GGUUUUUGAGUUUCUGAUUTT against Vps8, which z-score is on record?
A: 1.28

Q: Which z-score does the source give for GGAAGAUAUUGGUAAAAACTT against Uba1y here?
A: 0.584

Q: For CAUCCCAGAGUGUUGUCUUTT against Olfr1325, which z-score is on record?
A: 1.97

Q: With CCUUAGUAUGUAUGUGGUATT against Map10 as the sequence, how does the z-score read?
A: -2.65 (active)

Q: For GCUACAUAAUUCCGAAGUUTT against Fmr1, which z-score is on record?
A: 2.23 (active)

Q: Which z-score does the source give for GGUGAACUUGAGGUCACACTT against Angpt4 here?
A: 0.134

Q: With GGUGUUUGGGCGGUUUGAATT against Snx15 as the sequence, how does the z-score read?
A: -2.25 (active)

Q: For GGGAUGGAAACCCUGGAUCTT against Col3a1, which z-score is on record?
A: 0.438

Q: With GAACAACAACAGACAAGUGTT against Cxcl12 as the sequence, how does the z-score read?
A: -0.65

Q: For CGACGUAUCCGUUCUAUAATT against Eif2s1, which z-score is on record?
A: -1.05

Q: Which z-score does the source give for GGUGAUUGGGAAUUGAAAATT against F3 here?
A: 0.341

Q: Which z-score does the source give for GCAGAUUAGCUUCGUCAACTT against Top2a here?
A: -0.588

Q: For GCUUAGAUCACCUAAUGACTT against Parp3, which z-score is on record?
A: 1.18

Q: With GGUUUGUUUUACAAAAUGCTT against Zdhhc5 as the sequence, how does the z-score read?
A: 0.37

Q: For GGUUGAGUUUCAGUGCAUCTT against Klhl28, which z-score is on record?
A: -0.632

Q: With GCACUUUGUGCUAGAUGAATT against Ddx39a as the sequence, how does the z-score read?
A: -0.688

Q: With CCAGGAUCAUUCUUCUGAATT against Chrna7 as the sequence, how does the z-score read?
A: -0.563

Q: For GAUAAAAUCGGACUGAUAATT against Olfr1079, which z-score is on record?
A: 0.837

Q: Which z-score does the source give for GGCACUGUAGACAAACUCUTT against Stxbp1 here?
A: -0.468

Q: Which z-score does the source give for GGUUGUUAGGAAUCGAUCCTT against Rps26 here?
A: 0.964

Q: With GCUUUCAGCUAUUGGACCCTT against Kl as the sequence, how does the z-score read?
A: 0.0919

Q: Which z-score does the source give for AACUGUACAUUGAAGCAGATT against Cstf3 here?
A: 0.391

Q: Which z-score does the source give for GGUGUACUGAUUUUGAAGATT against Msh3 here?
A: 0.858

Q: For GGAAGAUGAACUUCGUACCTT against Slc4a2, which z-score is on record?
A: -0.438

Q: With GGUGUGGGUGACAAGGUUATT against Tymp as the sequence, how does the z-score read?
A: 0.153

Q: Which z-score does the source give for GGAUUGUCAGCCAAGAAACTT against Uba7 here?
A: -0.085

Q: For CCGAAUUCCAACCUAGAGCTT against Yipf5, which z-score is on record?
A: -1.38

Q: For GGACUUAGACAUCCACCUCTT against Llcfc1, which z-score is on record?
A: -1.64

Q: With GGCUUAAGUUAGGCAAACUTT against Crtc3 as the sequence, how does the z-score read?
A: -0.0675

Q: For GCGAGAGUGAAAACAUCCATT against Fam78b, which z-score is on record?
A: 0.331

Q: With GCCAGAGCUAGUUGAAUCCTT against Rce1 as the sequence, how does the z-score read?
A: 1.14

Q: For GGAAGCUUUUGUCGGUCCATT against Hap1, which z-score is on record?
A: -0.361

Q: Which z-score does the source give for GGACAAAUGGUAUUGUAGUTT against Coa5 here?
A: -1.72

Q: For GGUAGAGAAUUGAAACCUATT against Klhdc10, which z-score is on record?
A: -0.776

Q: Which z-score does the source give for GGUUUACCAGGAAAAUUGATT against Txnrd3 here?
A: -1.09

Q: Which z-score does the source give for GGCAUGUCCAAGGAAUACUTT against Snrpg here?
A: -1.4

Q: For GGAACUAAAUGUGAAACAUTT against Ift52, which z-score is on record?
A: -2.07 (active)

Q: For CCAAAGAUACCAUAGGAUUTT against Zc3h12a, which z-score is on record?
A: 1.05

Q: Which z-score does the source give for GCAUAGCUAACUCAGCAUATT against Map2k2 here?
A: 1.09

Q: With “GGACAAAAGACUUGAAUUUTT against Alox15” as the sequence, how does the z-score read?
A: 1.86

Q: With CCUCCUUUGGACAACGGGUTT against Cyp7a1 as the sequence, how does the z-score read?
A: -1.34

Q: Which z-score does the source give for GGUUGUUGCGCAAAUUUAATT against Vmn2r7 here?
A: 1.43

Q: For GGGCAAACCAGUUAGCAGATT against Atxn2, which z-score is on record?
A: 0.278

Q: Which z-score does the source give for GGUGGAACAGGCAGAAUUCTT against Syn2 here?
A: 1.92

Q: With CCCUGGUGACUACGAGAAUTT against Chrna4 as the sequence, how does the z-score read?
A: -0.462

Q: For CGUACUCCAACAACACUUUTT against Pdzd8, which z-score is on record?
A: -0.503

Q: With “GGUUCAACAAAACAGGCUUTT against Serpina1f” as the sequence, how does the z-score read?
A: -1.01

Q: For CCAGAAGUUAGAACAGUUCTT against Rp9, which z-score is on record?
A: 1.49

Q: Which z-score does the source give for GGCCAGACACAGGUAGACATT against B9d2 here?
A: -1.85

Q: Which z-score does the source give for GCAACUCUGAGGUUGCUAGTT against Pgam1 here?
A: -0.12

Q: For CCCUAUGAGCAAAUCACAUTT against Ppp3cc, which z-score is on record?
A: -0.499

Q: Which z-score does the source give for GGAAUAUUGGUUGUGAUGATT against Ralb here?
A: -0.197

Q: For “GGAUAAUUAUAGGAAGAGCTT against Ncapd3”, which z-score is on record?
A: -0.507

Q: For GAUUCUCCAUUGCCCAAUGTT against Lce1i, which z-score is on record?
A: 0.0132

Source: PubChem BioAssay AID1508600 (Functional Genomics Laboratory (NCATS/FGL), 2020)
